Data taken from PubChem BioAssay (EPA / NIEHS).
Active and inactive are the calls of the source. Rule for the calls: active = hit-call score of the fitted dose curve at least 0.9, where 1 is the maximum; inactive = score below 0.9.

assay: APR_HepG2_NuclearSize_24hr: Apredica 24-hour HepG2 Assay for Nuclear Size (AID 2282907); conditions: high-content imaging, actives raise or lower the signal
Procedure: APR_HepG2_24hr is a cell-based, multiplexed-readout assay that uses HepG2, a human liver cell line, with measurements taken at 24 hours after chemical dosing in a 384-well plate.APR_HepG2_NuclearSize_24hr is one of 10 assay component(s) measured or calculated from the APR_HepG2_24hr assay. It is designed to make measurements of cell phenotype, a form of morphology reporter, as detected with fluorescence intensity signals by HCS Fluorescent Imaging technology.Data from the assay component APR_HepG2_NuclearSize_24hr was analyzed into 1 assay endpoint. This assay endpoint, APR_HepG2_NuclearSize_24hr, was analyzed with bidirectional fitting relative to DMSO as the negative control and baseline of activity. Using a type of morphology reporter, measures of all nuclear dna for gain or loss-of-signal activity can be used to understand the signaling at the nuclear-level. Furthermore, this assay endpoint can be referred to as a primary readout, because this assay has produced multiple assay endpoints where this one serves a signaling function. To generalize the intended target to other relatable targets, this assay endpoint is annotated to the cell morphology intended target family, where the subfamily is organelle conformation.
Cells were treated with dimethyl sulfoxide (DMSO) as a solvent control at a final concentration of 0.5% v/v or with compounds in DMSO with a resulting final DMSO concentration of 0.5% v/v. Compound treatment was done at concentrations of 0.39, 0.78, 1.56, 3.12, 6.24, 12.5, 25, 50, 100, and 200 uM in duplicate on each plate. Cells were treated with compounds for 1, 24, or 72 hr. Carbonyl […] m-chloro-phenylhydrazone (CCCP) and taxol were used as positive controls for mitochondrial function and cytoskeletal stability, respectively; DMSO served as the negative control for this experiment. Cells were fixed by the direct addition of 50 uL formaldehyde in Hank's Balanced Salt Solution (HBSS) to a final concentration of 3.7%. After incubation in the fixation medium for 30 min at room temperature (293-298 K), cells were rinsed twice with HBSS and treated with cell permeabilization buffer (16 uL of 0.5% Triton X-100) for 10 min at room temperature (293-298 K) before labeling. For mitochondrial membrane potential and mitochondrial measurements, pre-fixed cells were incubated with 50 uL of MitoTracker Red CMXRos (Invitrogen) at a concentration of 250 nM for 30 min before fixation. In the remaining cases, post-fixed cells were labeled by incubation with a multiplexed mixture of primary antibodies in HBSS for 60 min at room temperature (293-298 K) to detect immunoreactivity of c-Jun (1:500), phospho-histone H3 (1:100), phospho-histone H2A.x (1:200), p53 (1:400), alpha-tubulin (1:200) and Hoechst 33342 (2 ug/mL). Cells were labeled for multiplexed imaging on two separate plates: a) Hoechst 33342, MitoTracker Red, phospho-histone H3, and alpha-tubulin, and b) Hoechst 33342, phospho-histone H2A.x, and c-Jun. A final rinse with HBSS (50 uL) was performed before analysis. The primary and secondary antibodies for the proteins were phospho-histone H3 (rabbit anti-phospho-histone H3 and FITC-donkey anti-rabbit IgG), phospho-histone H2A.x (mouse anti-phospho-histone H2A.x and FITC-donkey anti-mouse IgG), c-Jun (rabbit anti-phospho-c-Jun and Cy3-donkey anti-rabbit IgG), p53 (sheep anti-p53 and Cy5-donkey anti-sheep IgG), alpha-tubulin (mouse anti-alpha-tubulin and Cy5-donkey anti-mouse IgG). These antibodies are available as the CellCiphr HepG2 assay kit (Millipore).Digital images of each well were captured using a Cellomics ArrayScan VTI (Thermo Scientific Cellomics) (0.8 NA objective, 0.63x optical coupler, and XF-93 filter set) at 20x magnification. The images were acquired using the autofocus feature of the ArrayScan instrument, which entails the following steps. First, the camera focuses on channel 1 (Hoechst 33342), where nuclei are identified. Second, a Z offset of 1 um is used for capturing mitochondria (MitoTracker Red). […]

| SMILES | outcome |
| --- | --- |
| CCOC(=O)NCCOc1ccc(Oc2ccccc2)cc1 | inactive |
| CC1(C)C(C=C(Cl)Cl)C1C(=O)OCc1cccc(Oc2ccccc2)c1 (stereo not given) | inactive |
| CCNc1nc(N)nc(Cl)n1 | inactive |
| CC(C)CCCCCCc1ccc(O)cc1 | inactive |
| CCCCC(CC)COC(=O)c1ccccc1C(=O)O (stereo not given) | inactive |
| CC(=O)S[C@@H]1CC2=CC(=O)CC[C@]2(C)[C@H]2CC[C@@]3(C)[C@@H](CC[C@@]34CCC(=O)O4)[C@H]12 | inactive |
| COC(=O)c1c(Cl)nn(C)c1S(=O)(=O)NC(=O)Nc1nc(OC)cc(OC)n1 | inactive |
| C[C@]12CC[C@@H]3c4ccc(O)cc4C[C@@H](CCCCCCCCCS(=O)CCCC(F)(F)C(F)(F)F)[C@H]3[C@@H]1CC[C@@H]2O (stereo not given in full) | inactive |
| COC(=O)c1ccccc1S(=O)(=O)NC(=O)Nc1nc(OC(F)F)cc(OC(F)F)n1 | inactive |
| CCC(O)=C1C(=O)CC(C(=O)O)CC1=O (stereo not given) | inactive |
| CC(=O)[C@H]1CC[C@H]2[C@@H]3CCC4=CC(=O)CC[C@]4(C)[C@H]3CC[C@]12C | inactive |
| COc1nc(C)nc(NC(=O)NS(=O)(=O)c2ccccc2OCCCl)n1 | inactive |
| Cc1nn(C)c(Oc2ccccc2)c1C=NOCc1ccc(C(=O)OC(C)(C)C)cc1 | inactive |
| CCOC(=O)c1ccc(O)cc1 | inactive |
| CCCN(CCC)c1c([N+](=O)[O-])cc(C(F)(F)F)c(N)c1[N+](=O)[O-] | inactive |
| S=C([S-])NCCNC(=S)[S-].[Mn+2] | inactive |
| COC(=O)c1ccccc1C(=O)O | inactive |
| CCOC(=O)C(C)Oc1ccc(Oc2nc3ccc(Cl)cc3o2)cc1 (stereo not given) | inactive |
| CCCOC(=O)c1ccc(C(=O)OCCC)nc1 | inactive |
| CCCCOC(=O)[C@@H](C)Oc1ccc(Oc2ccc(C(F)(F)F)cn2)cc1 | inactive |

| SMILES | outcome |
| --- | --- |
| OB(O)O | inactive |
| O=C(O)C1(C(=O)Nc2ccc(Cl)cc2Cl)CC1 | inactive |
| CCOC(=O)[C@H](C)Oc1ccc(Oc2nc3ccc(Cl)cc3o2)cc1 | inactive |
| C=CCOC(Cn1ccnc1)c1ccc(Cl)cc1Cl (stereo not given) | inactive |
| COC(=O)CSc1cc(N=c2sc(=O)n3n2CCCC3)c(F)cc1Cl | inactive |
| c1ccc(Nc2ccccc2)cc1 | inactive |
| COC(=O)c1cccc(C)c1S(=O)(=O)NC(=O)Nc1nc(OCC(F)(F)F)nc(N(C)C)n1 | inactive |
| CCC(C)OC(=O)N1CCCCC1CCO (stereo not given) | inactive |
| O=C(c1ccc(O)cc1O)c1ccc(O)cc1O | inactive |
| COC(=O)c1ccc(I)cc1S(=O)(=O)NC(=O)Nc1nc(C)nc(OC)n1 | inactive |
| CCCCCCC(C)OC(=O)COc1nc(F)c(Cl)c(N)c1Cl (stereo not given) | inactive |
| CCCCOC(=O)C(C)Oc1ccc(Oc2ccc(C(F)(F)F)cn2)cc1 (stereo not given) | inactive |
| CCN(CC)C(=O)c1cccc(C)c1 | inactive |
| CSC(=O)c1cccc2nnsc12 | inactive |
| CCCCC(CC)CN1C(=O)C2C3C=CC(C3)C2C1=O (stereo not given) | inactive |
| COc1c(Cl)ccc(Cl)c1C(=O)O | inactive |
| CCCCOCCOCCOCc1cc2c(cc1CCC)OCO2 | inactive |
| N#CSCSc1nc2ccccc2s1 | inactive |
| CCSC(=O)N(CC(C)C)CC(C)C | inactive |
| CCCCCOC(=O)COc1cc(N2C(=O)C3=C(CCCC3)C2=O)c(F)cc1Cl | inactive |
